Composite z-score and z-score data for five compounds are collected here from PubChem BioAssay.

Structures are written as SMILES. The source made the active and inactive calls.

For test [1], the system named is Plasmodium falciparum Sir2 (PF13_0152, Sir2A). The test is described as follows: Plasmodium falciparum Sir2A binding compounds – biochemical, small-molecule microarray, 635 nm fluorescence, primary screen (AID 1098).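 Also: score merges spot fluorescence intensity with its signal-to-noise ratio.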 Particulars: fluorescence 635 nm, higher = more signal.
A short description of test [2]: probe aDKK1 binding to arrayed compounds – biochemical, biotinylated probe, 635/667 nm fluorescence, primary screen (AID 1099).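 Also: score merges 667nm spot fluorescence with signal to noise across triplicate slides.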 Conditions: small-molecule microarray, higher = more signal.
Test [3] is described as follows: probe aCHRDL2 binding to arrayed compounds – biochemical, biotinylated probe, 635/667 nm fluorescence, primary screen (AID 1100). Particulars: small-molecule microarray, higher = more signal.
A short description of test [4]: change in splice reporter luminescence, either direction, cell-based, HEK293, spliceosome inhibition project, primary screen (AID 1101).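 Also: HEK293 cells carrying a splicing-competent luciferase reporter gene; test concentration not given here.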 Particulars: HEK293 splicing luciferase reporter, 24 h, higher = more signal, called active from +8 up or from −8 down.
Test [5] has as its target Fibroblast growth factor 10 (Homo sapiens) (UniProt O15520). Kind of test: compounds binding fibroblast growth factor 10 – biochemical, small-molecule microarray, 635 nm fluorescence, primary screen (AID 1102). Particulars: FGF10 binding, fluorescence 635 nm, higher = more signal.
Test [6] deals with glycogen synthase kinase-3 (GSK3A per assay name; protocol says GSK3B). Kind of test: compounds binding glycogen synthase kinase-3 – biochemical, small-molecule microarray, 635 nm fluorescence, GSK3A, primary screen (AID 1103). Also: the record names both GSK3A and GSK3B. Conditions: fluorescence 635 nm, higher = more signal.
The target in test [7] is Epidermal growth factor receptor (Homo sapiens) (UniProt P00533). Kind of test: compounds binding epidermal growth factor receptor – biochemical, small-molecule microarray, 635 nm fluorescence, primary screen (AID 1104).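 Also: score merges 667 nm emission intensity with spot signal to noise over triplicate slides.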 Conditions: EGFR binding, higher = more signal.
Epidermal growth factor receptor (Homo sapiens), sequence (P00533 whole entry, looked up): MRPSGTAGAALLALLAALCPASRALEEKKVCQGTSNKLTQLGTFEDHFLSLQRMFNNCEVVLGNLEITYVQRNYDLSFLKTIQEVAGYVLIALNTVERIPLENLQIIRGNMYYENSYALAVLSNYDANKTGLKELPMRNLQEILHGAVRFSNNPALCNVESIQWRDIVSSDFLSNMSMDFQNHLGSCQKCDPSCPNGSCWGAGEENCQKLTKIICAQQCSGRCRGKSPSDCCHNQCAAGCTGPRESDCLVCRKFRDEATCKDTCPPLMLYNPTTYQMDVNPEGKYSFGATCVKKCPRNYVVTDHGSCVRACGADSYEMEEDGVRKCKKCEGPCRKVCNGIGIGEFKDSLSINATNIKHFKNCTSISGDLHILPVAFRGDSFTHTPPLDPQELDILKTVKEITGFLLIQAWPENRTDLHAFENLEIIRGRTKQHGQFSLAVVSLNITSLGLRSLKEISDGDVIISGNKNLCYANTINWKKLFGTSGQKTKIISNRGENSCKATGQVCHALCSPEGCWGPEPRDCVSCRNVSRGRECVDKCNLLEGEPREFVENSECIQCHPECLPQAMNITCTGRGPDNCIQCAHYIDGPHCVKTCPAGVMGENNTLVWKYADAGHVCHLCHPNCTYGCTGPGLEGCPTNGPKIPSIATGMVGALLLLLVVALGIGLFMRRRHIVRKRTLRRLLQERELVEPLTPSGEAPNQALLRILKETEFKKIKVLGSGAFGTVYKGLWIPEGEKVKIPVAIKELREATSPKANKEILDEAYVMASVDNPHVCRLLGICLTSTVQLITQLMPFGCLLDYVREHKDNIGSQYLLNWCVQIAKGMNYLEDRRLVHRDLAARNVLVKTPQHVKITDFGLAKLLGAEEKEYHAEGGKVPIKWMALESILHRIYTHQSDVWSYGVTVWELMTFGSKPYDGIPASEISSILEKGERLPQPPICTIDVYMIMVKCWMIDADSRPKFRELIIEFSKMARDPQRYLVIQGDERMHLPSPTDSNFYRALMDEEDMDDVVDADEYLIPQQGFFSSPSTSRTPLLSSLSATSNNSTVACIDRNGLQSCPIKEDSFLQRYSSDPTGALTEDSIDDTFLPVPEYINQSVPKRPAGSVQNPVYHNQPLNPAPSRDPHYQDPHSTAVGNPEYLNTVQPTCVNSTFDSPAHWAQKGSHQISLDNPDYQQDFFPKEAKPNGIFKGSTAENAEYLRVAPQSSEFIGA
Test [8] addresses Follistatin-related protein 3 (Homo sapiens) (UniProt O95633). The test is described as follows: compounds binding follistatin-related protein 3 – biochemical, small-molecule microarray, 635 nm fluorescence, primary screen (AID 1105).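 Also: score merges emission near 667 nm and signal to noise per printed spot across three slides.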 Conditions: FSTL3 binding, higher = more signal.
Test [9] concerns the target Dickkopf-related protein 1 (Homo sapiens) (UniProt O94907). Kind of test: small molecules binding DKK1 protein – biochemical, small-molecule microarray, 635 nm fluorescence scan, primary screen (AID 1106).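 Also: score merges emission near 667 nm with signal to noise over three replicate slides.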 Conditions: higher = more signal.
Test [10] concerns Inhibin beta A chain (activin A). Kind of test: small molecules binding activin A – biochemical, small-molecule microarray, 635 nm fluorescence scan, primary screen (AID 1107).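 Also: mouse activin A protein probed at 4.33 µg/mL on printed slides; score merges bound-protein fluorescence near 667 nm with spot signal-to-noise.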 Conditions: INHBA, higher = more signal.
Test [11] deals with Human papillomavirus type 1a protein E7 (residues 44-93). The test is described as follows: small molecules binding HPV E7 44-93 – biochemical, small-molecule microarray, residues 44-93, 635 nm fluorescence, primary screen (AID 1108).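 Also: E7 fragment applied at 1 µg/mL in TBST for 1 h at 4 C; score combines spot fluorescence with its signal to noise ratio.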 Particulars: fluorescence 635 nm, higher = more signal.
Test [12] is described as follows: hepatitis C replication reporter changes, two-sided – Huh7 cells, luciferase reporter, HCV replication inhibitor project, primary screen (AID 1109).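 Also: huh7 hepatoma cells harbouring a luciferase neomycin HCV replicon reporter; luciferase luminescence as measure of HCV replicon replication; test concentration not given here.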 Particulars: Huh7 HCV replicon luciferase reporter, 48 h; higher = more signal.
Test [13] deals with Left-right determination factor 2 (Homo sapiens) (UniProt O00292). Kind of test: small molecules binding LEFTY2 protein – biochemical, small-molecule microarray, 635 nm fluorescence scan, primary screen (AID 1110). Conditions: higher = more signal.
Left-right determination factor 2 (Homo sapiens), sequence (O00292 whole entry, looked up): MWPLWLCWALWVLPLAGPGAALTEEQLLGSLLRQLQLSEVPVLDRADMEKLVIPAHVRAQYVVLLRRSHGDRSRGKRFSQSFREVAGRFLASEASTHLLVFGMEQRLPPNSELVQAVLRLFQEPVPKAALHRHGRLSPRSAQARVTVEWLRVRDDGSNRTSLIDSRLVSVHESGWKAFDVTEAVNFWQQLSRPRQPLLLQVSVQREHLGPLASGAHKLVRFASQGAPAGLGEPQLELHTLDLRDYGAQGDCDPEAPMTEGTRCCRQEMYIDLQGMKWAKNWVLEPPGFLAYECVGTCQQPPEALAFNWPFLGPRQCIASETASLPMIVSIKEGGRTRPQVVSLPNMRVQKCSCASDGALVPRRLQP
In test [14] the target is Calmodulin-1 (Homo sapiens) (UniProt P0DP23). Kind of test: small molecules binding calmodulin-1 with EGTA – biochemical, small-molecule microarray, Cy5-labelled CALM1, profiling panel (AID 1111).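 Also: labelled calmodulin applied in Tris saline Tween buffer holding calcium plus EGTA and DTT.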 Conditions: Cy5-CALM1 binding fluorescence, higher = more signal.
Test [15] has the same target. Kind of test: small molecules binding Ca-loaded calmodulin-1 – biochemical, small-molecule microarray, Cy5-labelled CALM1, plus calcium, artefact control for SMM control-protein annotation, profiling panel (AID 1112).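 Also: score merges spot fluorescence with signal to noise from triplicate slides.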 Particulars: Cy5-CALM1 binding fluorescence, higher = more signal.
Test [16] can be described thus: probe aWnt5a binding to arrayed compounds – biochemical, biotinylated probe, 635/667 nm fluorescence, primary screen (AID 1113).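 Also: score merges 667 nm fluorescence intensity with signal-to-noise per printed feature.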 Particulars: small-molecule microarray, higher = more signal.
Test [17] is described as follows: probe aShh binding to arrayed compounds – biochemical, biotinylated probe, 635/667 nm fluorescence, primary screen (AID 1114).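 Also: probe is biotin-labelled aShh protein from a stem cell growth factor screen; measures binding of labelled protein to compounds printed on the slide; score merges feature fluorescence at 667 nm with signal-to-noise.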 Particulars: small-molecule microarray, higher = more signal.
The nature of test [18]: probe aNog binding to arrayed compounds – biochemical, biotinylated probe, 635/667 nm fluorescence, primary screen (AID 1115).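 Also: probe is biotinylated aNog protein used at 0.15 µg/mL for 1 h at 4 C; z-score combines 667 nm fluorescence of each spot with its signal to noise.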 Particulars: small-molecule microarray, higher = more signal.
In test [19] the target is Torsin-1A-interacting protein 1 (Homo sapiens) (UniProt Q5JTV8). The test is described as follows: compound microarray binding of lysate hLAP1 – cell lysate, small-molecule microarray, COS7 lysate, 635/667 nm fluorescence, primary screen (AID 1116). Conditions: 635 nm fluorescence, higher = more signal.
Torsin-1A-interacting protein 1 (Homo sapiens), sequence (Q5JTV8 whole entry, looked up): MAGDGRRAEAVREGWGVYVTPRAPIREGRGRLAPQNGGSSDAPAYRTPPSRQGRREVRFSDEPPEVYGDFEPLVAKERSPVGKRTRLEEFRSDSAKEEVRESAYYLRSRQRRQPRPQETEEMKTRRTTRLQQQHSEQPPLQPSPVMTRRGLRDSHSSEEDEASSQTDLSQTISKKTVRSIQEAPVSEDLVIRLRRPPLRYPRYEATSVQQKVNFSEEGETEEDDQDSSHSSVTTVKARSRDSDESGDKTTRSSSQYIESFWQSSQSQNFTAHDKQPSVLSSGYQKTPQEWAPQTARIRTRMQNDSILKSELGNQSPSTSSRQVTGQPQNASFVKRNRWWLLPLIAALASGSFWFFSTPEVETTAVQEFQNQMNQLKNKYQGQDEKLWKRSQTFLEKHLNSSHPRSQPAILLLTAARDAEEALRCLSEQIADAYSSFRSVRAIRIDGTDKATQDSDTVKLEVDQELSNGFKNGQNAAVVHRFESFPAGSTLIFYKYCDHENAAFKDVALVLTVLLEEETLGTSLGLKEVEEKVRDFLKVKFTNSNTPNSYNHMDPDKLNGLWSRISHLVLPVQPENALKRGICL
Test [20] addresses Alpha-bungarotoxin (Bungarus multicinctus) (UniProt P60615). The test is described as follows: compounds binding labelled alpha-BTX control protein – biochemical, small-molecule microarray, Alexa647 label, 635/667 nm fluorescence, artefact control for SMM control protein annotation, profiling panel (AID 1117). Particulars: alpha-BTX-A647 binding fluorescence, higher = more signal.

Dickkopf-related protein 1 (Homo sapiens), sequence (O94907 whole entry, looked up): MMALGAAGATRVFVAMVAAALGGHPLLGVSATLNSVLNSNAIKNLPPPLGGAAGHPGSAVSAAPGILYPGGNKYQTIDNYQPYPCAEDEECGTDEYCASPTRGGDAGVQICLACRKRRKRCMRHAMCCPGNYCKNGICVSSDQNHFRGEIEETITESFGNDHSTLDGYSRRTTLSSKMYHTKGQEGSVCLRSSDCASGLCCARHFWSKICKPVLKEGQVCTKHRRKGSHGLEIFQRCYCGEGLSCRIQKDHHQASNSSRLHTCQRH
Fibroblast growth factor 10 (Homo sapiens), sequence (O15520 whole entry, looked up): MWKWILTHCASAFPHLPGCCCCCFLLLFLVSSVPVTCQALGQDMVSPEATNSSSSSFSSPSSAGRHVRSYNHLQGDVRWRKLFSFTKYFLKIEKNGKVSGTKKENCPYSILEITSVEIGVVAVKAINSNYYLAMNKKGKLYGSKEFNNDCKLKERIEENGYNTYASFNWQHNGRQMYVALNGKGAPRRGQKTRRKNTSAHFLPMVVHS
Alpha-bungarotoxin (Bungarus multicinctus), sequence (P60615 whole entry, looked up): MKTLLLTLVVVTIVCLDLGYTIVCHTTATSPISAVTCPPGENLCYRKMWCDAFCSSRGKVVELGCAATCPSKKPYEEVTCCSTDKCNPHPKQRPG
Follistatin-related protein 3 (Homo sapiens), sequence (O95633 whole entry, looked up): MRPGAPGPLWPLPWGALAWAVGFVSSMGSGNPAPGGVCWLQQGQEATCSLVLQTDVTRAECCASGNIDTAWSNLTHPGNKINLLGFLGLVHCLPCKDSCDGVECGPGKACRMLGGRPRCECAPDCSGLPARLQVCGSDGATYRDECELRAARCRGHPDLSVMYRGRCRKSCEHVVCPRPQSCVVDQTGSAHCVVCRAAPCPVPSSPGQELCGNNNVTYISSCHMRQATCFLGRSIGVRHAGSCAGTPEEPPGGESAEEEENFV

On to `CC(C)N1C(=O)[C@@]2(Cc3ccccc31)c1ccccc1C(=O)N(Cc1ccccc1C(F)(F)F)[C@H]2c1ccc(CO)cc1`, for which the composite z-score in test [1] was 1.73; in test [2] it was 0.444; in test [3], -0.756; in [5], 0.178; in [6] it was 0.366; in [7], 0.0355. For the same compound, the composite z-score in test [8] is 1.39; in test [9], 1.08; in test [10], 0.66; in test [11] it was 0.845; in test [13], -0.0311; in test [14], -0.157. Moreover, the composite z-score in test [15] was -0.0481; in [16], 0.0607; in test [17], -0.09; in test [18], -0.0247; in [19], 0.289; in test [20], -0.0261. Besides, the z-score in test [4] is -0.352 (inactive); in [12], -0.329.

Turning to `CO[C@H]1O[C@H](CO)[C@@H](OC(=O)Nc2cccc(F)c2)[C@H](OC(=O)Nc2ccc3c(c2)OCO3)[C@@H]1OC(=O)Nc1ccc2c(c1)OCO2`, the composite z-score in test [1] amounted to 1.13; in test [2], 0.359; in [3], 0.558; in test [5], 1; in test [6], 1.2; in test [7], 0.0595. Further, the composite z-score in test [8] was 1.37; in [9] it was 0.229; in test [10] it was 0.663; in test [11], 1.5; in [13] it was -0.0699; in [14], 0.911. Besides, the composite z-score is -1.04 in test [15]; 0.0186 in test [16]; 0.214 in test [17]; 0.724 in test [18]; 1.46 in test [19]; 1.02 in test [20]. Further, the values for the z-score in test [4] and in test [12] were -1.13 (inactive) and -1.14, respectively.

Turning to `O=C1C2C=CC(C(O)c3ccccn3)N(Nc3ccc([N+](=O)[O-])cc3)C2C(=O)N1c1ccccc1` (stereo not given), the composite z-score in test [1] worked out at 1.42; in [2], 1.01; in test [3], 0.891; in test [5], 0.37; in test [6] it was 0.377; in test [7], 0.0711. Also, the composite z-score in test [8] was 0.55; in test [9], -0.189; in test [10] it was 0.522; in [11] it was 0.0529; in test [13], 0.335; in [14], 2.02. In addition, the composite z-score in test [15] was 0.897; in [16], -0.0799; in [17] it was 0.184; in [18], 0.479; in test [19], 0.958; in [20], 1.11. For the same compound, the z-score in [4] was 0.981 (inactive); in test [12] it was -0.35.

For the compound `CN(C)CCCCNC(=O)[C@H]1C[C@H]2C(=O)N[C@@H](CCCCN(C)C)C(=O)N2[C@H]1c1ccc(O)cc1`, the composite z-score in [1] is 1.12; in test [2], -0.265; in test [3], -0.508; in [5], 0.174; in test [6], -0.0777; in test [7] it was 0.821. The composite z-score is 0.592 in test [8]; 1.16 in [9]; -0.0636 in test [10]; -1.01 in [11]; 0.435 in test [13]; -0.362 in [14]. Moreover, the composite z-score in test [15] was -0.873; in test [16] it was -0.128; in [17], -0.229; in [18], -0.0446; in test [19], -0.178; in test [20], 0.457. Moreover, the z-score in [4] was -1.73 (inactive); in test [12] it was 0.448.

Regarding `C=C(C(=O)CC[C@H](OC(=O)c1ccccc1-c1ccccc1C(=O)O)c1ccc(OCCO)cc1)C(C)C`, the composite z-score in test [1] was 1.26; in test [2] it was 0.157; in [3] it was 0.0371; in [5], 1.04; in test [6], 0.114; in [7] it was -0.242. The composite z-score in test [8] is 0.0428; in [9], 0.339; in test [10], 0.548; in test [11] it was 1.38; in [13], 0.0164; in test [14], 0.275. Besides, the composite z-score in [15] was -0.37; in [16] it was 0.204; in test [17], 0.0639; in test [18] it was 1.14; in test [19] it was 0.735; in [20] it was 0.971. Besides, the z-score in test [4] is -0.47 (inactive); in [12], -1.26.
